This is an account of results in publication PMC8384837, “Expanding the binding specificity for RNA recognition by a PUF domain”.

Substitutions are numbered along the chain they refer to.

What all share (experiment): yeast three-hybrid, YBZ-1, SC-Leu-His + 0.5 mM 3-AT, 4 days
Common to all, as to conditions: tags: N-Gal4 AD-HA kept; label: inside an RPR1-promoter hybrid RNA with tandem MS2 sites; ssRNA

The target in assay [1] is PUM1 PUF domain R4-VMC (Homo sapiens, UniProt Q14671 828-1176, N971V;H972M;Q975C). An outline of the steps: (§1)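 Pumilio-1 PUF domain libraries, randomized at the three base-contacting residues of each repeat, were co-expressed with matching RNA elements from a centromeric plasmid in strain YBZ-1, which carries a LexA–MS2 coat fusion and a HIS3 reporter. Transformants grew for four days on SC-Leu (input) or on SC-Leu-His + 0.5 mM 3-AT (selection), and the repeat regions were PCR-amplified and Illumina-sequenced. The interaction score is the log change in variant frequency from input to selection. That logarithm is base 2, with a pseudocount of 1 where a variant was absent.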

Assay [2] deals with PUM1 PUF domain R4-VNV (Homo sapiens, UniProt Q14671 828-1176, N971V;H972N;Q975V). An outline of the steps: as §1
Assay [3] has as its target T1, PUM1 PUF domain R6-HFV (Homo sapiens, UniProt Q14671 828-1176, N1043H;Y1044F;Q1047V).
T1 sequence: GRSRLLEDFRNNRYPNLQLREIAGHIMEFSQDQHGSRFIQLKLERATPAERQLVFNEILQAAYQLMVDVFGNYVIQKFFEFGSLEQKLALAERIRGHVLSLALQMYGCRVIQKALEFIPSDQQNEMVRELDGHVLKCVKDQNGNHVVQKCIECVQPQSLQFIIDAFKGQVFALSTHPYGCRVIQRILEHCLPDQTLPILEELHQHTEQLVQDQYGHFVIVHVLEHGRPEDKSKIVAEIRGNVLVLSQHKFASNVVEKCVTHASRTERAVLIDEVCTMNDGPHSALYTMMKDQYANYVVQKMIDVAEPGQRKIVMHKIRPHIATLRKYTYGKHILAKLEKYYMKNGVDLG
An outline of the steps:
as §1

The target of assay [4] is PUM1 PUF domain R5-RFI (Homo sapiens, UniProt Q14671 828-1176, C1007R;R1008F;Q1011I). An outline of the steps: as §1
For assay [5], the target named is PUM1 PUF domain R8-GFK (Homo sapiens, UniProt Q14671 828-1176, N1122G;Y1123F;Q1126K). The procedure, abridged: as §1
In assay [6] the target is PUM1 PUF domain R1-RGN (Homo sapiens, UniProt Q14671 828-1176, S863R;R864G;Q867N). An outline of the steps:
as §1

For assay [7], the target named is PUM1 PUF domain R2-AWH (Homo sapiens, UniProt Q14671 828-1176, N899A;Y900W;Q903H). The procedure, abridged:
as §1

The target in assay [8] is PUM1 PUF domain R2-LFA (Homo sapiens, UniProt Q14671 828-1176, N899L;Y900F;Q903A). The procedure, abridged:
as §1

Assay [9] addresses PUM1 PUF domain R1-KAV (Homo sapiens, UniProt Q14671 828-1176, S863K;R864A;Q867V). The procedure, abridged: as §1
The target in assay [10] is T2, PUM1 PUF domain R6-VYH (Homo sapiens, UniProt Q14671 828-1176, N1043V;Q1047H).
T2 sequence: T1 sequence with H216V, F217Y, V220H
An outline of the steps:
as §1

Consider “GGCUAGAACUAGUGGAUCCCCCGGCGCCCGGCGGCUCGAGCCCGGGUAAGUGUACAUAGUCUGCAUGCCGCCGGGCGCCAUGCCUGCAGGUCGACUCUAGAAAACAUG”, for which the values for the binding signal in assay [1] and in [2] were 2.94 log2 enrichment (interaction score) and 2.33 log2 enrichment (interaction score), respectively. As to “GGCUAGAACUAGUGGAUCCCCCGGCGCCCGGCGGCUCGAGCCCGGGUAAGUGUAAAUAGUCUGCAUGCCGCCGGGCGCCAUGCCUGCAGGUCGACUCUAGAAAACAUG”, the binding signal in assay [3] is 2.51 log2 enrichment (interaction score); in [4], 3.37 log2 enrichment (interaction score); in assay [1] it was 2.72 log2 enrichment (interaction score). As for “GGCUAGAACUAGUGGAUCCCCCGGCGCCCGGCGGCUCGAGCCCGGGUAAGUGUGAAUAGUCUGCAUGCCGCCGGGCGCCAUGCCUGCAGGUCGACUCUAGAAAACAUG”, the binding signal in [4] was 3.33 log2 enrichment (interaction score). With “GGCUAGAACUAGUGGAUCCCCCGGCGCCCGGCGGCUCGAGCCCGGGUAAGCGUAAAUAGUCUGCAUGCCGCCGGGCGCCAUGCCUGCAGGUCGACUCUAGAAAACAUG”, in assay [5], the binding signal is 3.45 log2 enrichment (interaction score). As for “GGCUAGAACUAGUGGAUCCCCCGGCGCCCGGCGGCUCGAGCCCGGGUAAGUGUAAAUCGUCUGCAUGCCGCCGGGCGCCAUGCCUGCAGGUCGACUCUAGAAAACAUG”, the binding signal in assay [6] is 1.85 log2 enrichment (interaction score). For the sequence “GGCUAGAACUAGUGGAUCCCCCGGCGCCCGGCGGCUCGAGCCCGGGUAAGUGUAAAAAGUCUGCAUGCCGCCGGGCGCCAUGCCUGCAGGUCGACUCUAGAAAACAUG”, the values for the binding signal in [7] and in assay [8] were 2.3 log2 enrichment (interaction score) and 3.68 log2 enrichment (interaction score), respectively. With “GGCUAGAACUAGUGGAUCCCCCGGCGCCCGGCGGCUCGAGCCCGGGUAAGUGUAAAUUGUCUGCAUGCCGCCGGGCGCCAUGCCUGCAGGUCGACUCUAGAAAACAUG”, the binding signal is 2.37 log2 enrichment (interaction score) in assay [6] and 2.36 log2 enrichment (interaction score) in [9]. Regarding “GGCUAGAACUAGUGGAUCCCCCGGCGCCCGGCGGCUCGAGCCCGGGUAAGUGAAAAUAGUCUGCAUGCCGCCGGGCGCCAUGCCUGCAGGUCGACUCUAGAAAACAUG”, the binding signal in [10] is 5.62 log2 enrichment (interaction score). Consider “GGCUAGAACUAGUGGAUCCCCCGGCGCCCGGCGGCUCGAGCCCGGGUAAGUGUAAAUGGUCUGCAUGCCGCCGGGCGCCAUGCCUGCAGGUCGACUCUAGAAAACAUG”, for which the binding signal in assay [6] was 0.76 log2 enrichment (interaction score).
